Entries with a potency or affinity are not part of this list. Inconclusive results are not listed. Active and inactive are the calls of the source.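 Rule for the calls: active = in every test run, a fitted half-maximal concentration for signal decrease at or below twice the highest tested concentration; inconclusive = runs disagree, flat 30 to 70% decrease, or poor fit; inactive = the rest.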
Experiment: miR-122 activators in hepatoma reporter cells, dose response, cell-based, Huh7 psiCHECK-miR122, Renilla luciferase, cherry-picked (AID 651956);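 note: Renilla luciferase from a miR-122 sensor reporter so lower signal means miR-122 activation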
Settings: 48 h; series mostly up to 35 µM

outcome, inactive:
CCCCNc1cc(C)nc(NCc2ccccc2)n1, O=C(NC[C@@H]1[C@@H](c2ccccc2)[C@H](CO)N1C(=O)C1CCC1)NC1CCCC1, C[C@@H]1CN([C@H](C)CO)C(=O)c2cccc(NC(=O)c3ccc(-c4nccs4)cc3)c2O[C@H]1CN(C)S(=O)(=O)c1ccc(F)cc1, CC(=O)Oc1ccc2c(c1)C(=O)c1ccccc1CO2, O=C(C1CC1)N1C[C@H]2[C@@H](c3ccccc31)[C@H](CO)N2C(=O)c1ccccc1F, COc1ccc(CNCCC(c2ccc(OC)cc2)c2ccccc2OC)cc1 (centres undefined), Cc1cc(C(=O)Nc2ccc3c(c2)C(=O)N(C)[C@H]2CC[C@H](CC(=O)N[C@H](C)c4ccccc4)O[C@H]2CO3)no1, CN1C(=O)c2cc(NC(=O)c3cccc(F)c3)ccc2OC[C@@H]2O[C@@H](CC(=O)Nc3ccccc3)CC[C@@H]21, CNC(=O)C[C@@H]1CC[C@@H]2[C@@H](COc3ccc(NC(=O)c4ccccc4F)cc3C(=O)N2C)O1, CCCNC(=O)N1[C@H](CNC(C)=O)[C@H](c2ccc(C3=CCCC3)cc2)[C@@H]1CO, CN(C(=O)C12CC3CC(CC(C3)C1)C2)C1CCS(=O)(=O)C1 (centres undefined), CCNC(=O)Nc1ccc2c(c1)C(=O)N(C)[C@H]1CC[C@H](CC(=O)NCCN3CCCC3)O[C@@H]1CO2, COc1ccc(-c2nc(NC(=O)CSc3nnc(C)s3)ns2)cc1, COc1ccc(-c2ccc(C#N)c(OC(=O)c3c(Cl)cccc3Cl)n2)cc1

Reference: PubChem BioAssay AID651956 (Broad Institute, 2012)
